# Results taken from article PMC7862700, “An all-to-all approach to the identification of sequence-specific readers for epigenetic DNA modifications on cytosine”.
# Key:
# Test in all cases: DAPPL (digital affinity profiling via proximity ligation, sequencing); 10 mM Tris-HCl pH 7.5, 50 mM NaCl, 1 mM DTT, 4% glycerol, room temperature, 30 min; GST-TFs on glutathione beads, 16-mer random dsDNA library, 0.1% formaldehyde crosslink after washing; high values mean tight binding
# FLI1 = target: T1, FLI1 (Homo sapiens, UniProt Q01543 1-452); details: protein: recombinant; tags: N-terminal GST; dsDNA, one strand shown
# T1 sequence: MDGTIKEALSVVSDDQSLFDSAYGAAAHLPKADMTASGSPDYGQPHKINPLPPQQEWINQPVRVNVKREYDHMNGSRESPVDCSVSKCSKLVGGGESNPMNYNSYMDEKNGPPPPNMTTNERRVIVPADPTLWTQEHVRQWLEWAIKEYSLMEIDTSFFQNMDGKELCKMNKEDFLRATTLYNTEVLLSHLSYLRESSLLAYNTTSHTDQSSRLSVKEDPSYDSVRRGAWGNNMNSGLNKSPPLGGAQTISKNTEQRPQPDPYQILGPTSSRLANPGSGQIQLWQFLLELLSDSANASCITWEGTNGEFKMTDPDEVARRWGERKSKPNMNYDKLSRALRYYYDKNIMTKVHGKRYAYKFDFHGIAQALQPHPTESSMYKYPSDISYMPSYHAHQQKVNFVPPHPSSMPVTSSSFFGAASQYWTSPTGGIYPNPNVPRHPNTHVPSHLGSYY
# Method in brief: (§1)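 Sequencing on an Illumina NextSeq500 followed washing, crosslinking with 0.1% formaldehyde, proximity ligation (BsaI/T4 ligase, 1 h, 37 °C) and PCR amplification of pools that had been incubated for 30 min at room temperature with 200 nmole of a random double-stranded 16-mer DNA library in Tris/NaCl/DTT/glycerol buffer. Each pool held DNA-barcoded human transcription factors, expressed in yeast as GST fusions and captured on glutathione beads, plus a tag-only sample. Binding signal is a hexamer's read frequency for a factor divided by its frequency in the tag-only sample.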
# ELK1 = target: T2, ELK1 (Homo sapiens, UniProt P19419 1-428); details: protein: recombinant; tags: N-terminal GST; dsDNA, one strand shown
# T2 sequence: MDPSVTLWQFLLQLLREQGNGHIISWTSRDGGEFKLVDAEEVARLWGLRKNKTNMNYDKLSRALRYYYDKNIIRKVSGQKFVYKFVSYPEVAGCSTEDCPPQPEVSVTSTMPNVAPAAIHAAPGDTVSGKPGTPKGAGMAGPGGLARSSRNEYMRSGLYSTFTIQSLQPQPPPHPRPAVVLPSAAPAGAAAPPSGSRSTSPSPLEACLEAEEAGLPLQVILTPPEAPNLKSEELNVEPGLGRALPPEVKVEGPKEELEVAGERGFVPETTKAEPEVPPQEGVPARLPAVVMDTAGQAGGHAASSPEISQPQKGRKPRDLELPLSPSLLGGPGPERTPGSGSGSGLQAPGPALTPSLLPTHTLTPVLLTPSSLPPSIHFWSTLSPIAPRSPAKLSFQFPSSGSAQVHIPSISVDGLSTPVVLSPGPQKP
# Method in brief: as §1
# GABPA = target: T3, GABPA (Homo sapiens, UniProt Q06546 1-454); details: protein: recombinant; tags: N-terminal GST; dsDNA, one strand shown
# T3 sequence: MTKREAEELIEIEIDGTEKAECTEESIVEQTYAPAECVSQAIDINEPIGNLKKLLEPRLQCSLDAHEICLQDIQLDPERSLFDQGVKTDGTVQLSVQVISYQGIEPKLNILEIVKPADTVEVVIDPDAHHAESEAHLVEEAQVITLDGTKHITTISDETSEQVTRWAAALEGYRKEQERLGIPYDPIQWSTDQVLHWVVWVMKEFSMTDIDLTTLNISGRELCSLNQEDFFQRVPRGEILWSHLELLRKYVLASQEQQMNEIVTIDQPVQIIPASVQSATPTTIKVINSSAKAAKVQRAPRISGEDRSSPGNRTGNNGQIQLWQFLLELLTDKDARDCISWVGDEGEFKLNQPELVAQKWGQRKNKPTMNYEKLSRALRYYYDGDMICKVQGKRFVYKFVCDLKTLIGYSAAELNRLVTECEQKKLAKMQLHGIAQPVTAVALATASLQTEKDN
# Method in brief: as §1
# ERG = target: T4, ERG (Homo sapiens, UniProt P11308 1-479); details: protein: recombinant; tags: N-terminal GST; dsDNA, one strand shown
# T4 sequence: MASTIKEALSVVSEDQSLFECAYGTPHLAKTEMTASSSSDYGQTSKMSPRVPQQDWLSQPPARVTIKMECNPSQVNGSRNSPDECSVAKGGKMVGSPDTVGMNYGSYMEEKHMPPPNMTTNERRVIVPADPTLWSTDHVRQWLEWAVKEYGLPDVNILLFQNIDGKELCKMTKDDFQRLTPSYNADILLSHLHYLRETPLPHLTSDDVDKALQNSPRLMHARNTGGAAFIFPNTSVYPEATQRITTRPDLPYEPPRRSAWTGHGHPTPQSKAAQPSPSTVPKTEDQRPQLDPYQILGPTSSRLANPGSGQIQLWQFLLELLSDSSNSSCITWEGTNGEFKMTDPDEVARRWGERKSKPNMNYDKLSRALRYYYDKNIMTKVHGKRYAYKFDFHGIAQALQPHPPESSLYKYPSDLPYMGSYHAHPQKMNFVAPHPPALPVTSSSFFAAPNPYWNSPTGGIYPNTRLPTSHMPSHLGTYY
# Method in brief: as §1
# ELF1 = ELF1 (Homo sapiens, UniProt P32519 1-619); details: protein: recombinant; tags: N-terminal GST; dsDNA, one strand shown
# Method in brief: as §1
# EHF = target: T5, EHF (Homo sapiens, UniProt Q9NZC4 1-300); details: protein: recombinant; tags: N-terminal GST; dsDNA, one strand shown
# T5 sequence: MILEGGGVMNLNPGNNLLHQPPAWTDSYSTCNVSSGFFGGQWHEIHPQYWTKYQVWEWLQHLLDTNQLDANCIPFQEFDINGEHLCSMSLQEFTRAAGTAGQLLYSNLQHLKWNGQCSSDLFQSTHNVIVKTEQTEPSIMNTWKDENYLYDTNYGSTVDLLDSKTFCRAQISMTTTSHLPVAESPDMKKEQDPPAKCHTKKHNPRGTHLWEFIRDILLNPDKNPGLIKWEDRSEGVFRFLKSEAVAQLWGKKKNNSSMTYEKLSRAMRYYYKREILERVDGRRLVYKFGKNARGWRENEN
# Method in brief: as §1
# SPI1 = SPI1 (Homo sapiens, UniProt P17947 1-270); details: protein: recombinant; tags: N-terminal GST; dsDNA, one strand shown
# Method in brief: as §1
# SPIB = SPIB (Homo sapiens, UniProt Q01892 1-262); details: protein: recombinant; tags: N-terminal GST; dsDNA, one strand shown
# Method in brief: as §1
# ELK3 = target: T6, ELK3 (Homo sapiens, UniProt P41970 1-407); details: protein: recombinant; tags: N-terminal GST; dsDNA, one strand shown
# T6 sequence: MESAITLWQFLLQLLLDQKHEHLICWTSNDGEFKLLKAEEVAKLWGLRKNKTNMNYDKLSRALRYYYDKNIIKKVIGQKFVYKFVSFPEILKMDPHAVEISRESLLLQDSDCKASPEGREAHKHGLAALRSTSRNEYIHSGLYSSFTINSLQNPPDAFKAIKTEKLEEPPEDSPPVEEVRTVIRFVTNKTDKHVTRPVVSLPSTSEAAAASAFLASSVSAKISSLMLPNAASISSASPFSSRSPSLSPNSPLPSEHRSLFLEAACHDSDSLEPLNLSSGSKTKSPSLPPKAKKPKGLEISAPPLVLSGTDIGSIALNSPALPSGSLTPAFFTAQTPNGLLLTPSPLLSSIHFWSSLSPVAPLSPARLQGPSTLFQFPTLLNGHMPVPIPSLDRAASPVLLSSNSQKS
# Method in brief: as §1
# FEV = target: T7, FEV (Homo sapiens, UniProt Q99581 1-238); details: protein: recombinant; tags: N-terminal GST; dsDNA, one strand shown
# T7 sequence: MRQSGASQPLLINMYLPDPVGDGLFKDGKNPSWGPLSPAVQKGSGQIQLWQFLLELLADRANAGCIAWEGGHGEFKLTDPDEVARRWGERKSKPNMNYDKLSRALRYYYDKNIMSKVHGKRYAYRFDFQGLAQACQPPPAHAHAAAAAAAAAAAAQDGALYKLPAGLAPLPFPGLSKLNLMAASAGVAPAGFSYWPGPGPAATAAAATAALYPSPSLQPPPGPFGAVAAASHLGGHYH
# Method in brief: as §1
# ETV5 = ETV5 (Homo sapiens, UniProt P41161 1-510); details: protein: recombinant; tags: N-terminal GST; dsDNA, one strand shown
# Method in brief: as §1
# HSF1 = HSF1 (Homo sapiens, UniProt Q00613 1-529); details: protein: recombinant; tags: N-terminal GST; chain copies: 3; dsDNA, one strand shown
# Method in brief: as §1
# SPIC = target: T8, SPIC (Homo sapiens, UniProt Q8N5J4 1-248); details: protein: recombinant; tags: N-terminal GST; dsDNA, one strand shown
# T8 sequence: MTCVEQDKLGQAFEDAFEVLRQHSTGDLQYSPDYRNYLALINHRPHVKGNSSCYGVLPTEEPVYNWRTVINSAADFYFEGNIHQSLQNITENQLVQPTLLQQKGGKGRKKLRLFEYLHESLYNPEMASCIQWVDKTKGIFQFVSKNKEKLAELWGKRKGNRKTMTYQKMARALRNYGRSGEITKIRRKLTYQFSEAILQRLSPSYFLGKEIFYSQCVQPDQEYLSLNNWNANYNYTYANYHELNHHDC
# Method in brief: as §1
# ELF4 = ELF4 (Homo sapiens, UniProt Q99607 1-663); details: protein: recombinant; tags: N-terminal GST; dsDNA, one strand shown
# Method in brief: as §1
# ELK4 = target: T9, ELK4 (Homo sapiens, UniProt P28324-2 1-405); details: protein: recombinant; tags: N-terminal GST; dsDNA, one strand shown
# T9 sequence: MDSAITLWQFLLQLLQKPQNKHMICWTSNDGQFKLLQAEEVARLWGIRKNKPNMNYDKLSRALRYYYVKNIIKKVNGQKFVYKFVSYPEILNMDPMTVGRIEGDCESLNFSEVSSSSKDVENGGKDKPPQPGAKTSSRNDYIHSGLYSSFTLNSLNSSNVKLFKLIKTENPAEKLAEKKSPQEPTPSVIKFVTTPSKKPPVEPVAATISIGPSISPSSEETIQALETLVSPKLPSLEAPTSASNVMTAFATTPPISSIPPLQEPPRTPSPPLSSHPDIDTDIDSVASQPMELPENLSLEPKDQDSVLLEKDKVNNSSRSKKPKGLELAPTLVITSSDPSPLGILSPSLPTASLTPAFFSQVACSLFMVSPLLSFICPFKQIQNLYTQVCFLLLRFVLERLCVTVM
# Method in brief: as §1
# ETV2 = target: T10, ETV2 (Homo sapiens, UniProt O00321 1-342); details: protein: recombinant; tags: N-terminal GST; dsDNA, one strand shown
# T10 sequence: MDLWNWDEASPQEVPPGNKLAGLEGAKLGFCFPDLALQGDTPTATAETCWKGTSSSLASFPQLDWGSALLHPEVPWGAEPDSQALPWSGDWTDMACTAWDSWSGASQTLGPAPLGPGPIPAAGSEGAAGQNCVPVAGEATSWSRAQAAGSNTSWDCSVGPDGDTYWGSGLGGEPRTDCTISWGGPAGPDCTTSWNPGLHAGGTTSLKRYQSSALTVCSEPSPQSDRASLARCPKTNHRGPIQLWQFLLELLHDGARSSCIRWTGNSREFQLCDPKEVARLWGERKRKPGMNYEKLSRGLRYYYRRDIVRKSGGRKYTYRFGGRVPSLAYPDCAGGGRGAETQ
# Method in brief: as §1
# ELF3 = target: T11, ELF3 (Homo sapiens, UniProt P78545 1-371); details: protein: recombinant; tags: N-terminal GST; dsDNA, one strand shown
# T11 sequence: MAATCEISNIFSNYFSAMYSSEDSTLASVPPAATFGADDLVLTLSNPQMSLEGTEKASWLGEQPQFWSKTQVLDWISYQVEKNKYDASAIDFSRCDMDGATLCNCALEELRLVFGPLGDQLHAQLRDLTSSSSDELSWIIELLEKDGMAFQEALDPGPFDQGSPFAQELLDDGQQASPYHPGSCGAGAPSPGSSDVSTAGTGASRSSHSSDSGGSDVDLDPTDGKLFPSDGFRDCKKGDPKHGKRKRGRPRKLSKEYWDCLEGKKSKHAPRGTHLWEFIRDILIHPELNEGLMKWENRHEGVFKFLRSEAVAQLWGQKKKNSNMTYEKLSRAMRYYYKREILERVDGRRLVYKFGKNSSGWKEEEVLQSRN
# Method in brief: as §1
# CRX = CRX (Homo sapiens, UniProt O43186 1-299); details: protein: recombinant; tags: N-terminal GST; dsDNA, one strand shown
# Method in brief: as §1
# ETV1 = ETV1 (Homo sapiens, UniProt P50549 1-477); details: protein: recombinant; tags: N-terminal GST; dsDNA, one strand shown
# Method in brief: as §1
# Sequence of ETV1 (P50549 whole entry): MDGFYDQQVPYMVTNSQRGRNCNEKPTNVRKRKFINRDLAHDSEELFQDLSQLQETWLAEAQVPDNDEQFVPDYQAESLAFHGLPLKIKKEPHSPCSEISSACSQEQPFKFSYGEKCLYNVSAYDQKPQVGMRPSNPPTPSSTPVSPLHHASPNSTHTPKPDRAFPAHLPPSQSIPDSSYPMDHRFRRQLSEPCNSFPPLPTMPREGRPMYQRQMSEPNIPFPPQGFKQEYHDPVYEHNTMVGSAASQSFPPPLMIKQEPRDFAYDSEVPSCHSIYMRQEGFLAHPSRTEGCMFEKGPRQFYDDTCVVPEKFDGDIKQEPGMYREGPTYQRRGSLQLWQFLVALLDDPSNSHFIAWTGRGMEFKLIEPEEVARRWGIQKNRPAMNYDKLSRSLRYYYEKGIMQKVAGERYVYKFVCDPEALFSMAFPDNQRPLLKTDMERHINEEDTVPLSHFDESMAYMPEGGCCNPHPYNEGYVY
# Sequence of ELF4 (Q99607 whole entry): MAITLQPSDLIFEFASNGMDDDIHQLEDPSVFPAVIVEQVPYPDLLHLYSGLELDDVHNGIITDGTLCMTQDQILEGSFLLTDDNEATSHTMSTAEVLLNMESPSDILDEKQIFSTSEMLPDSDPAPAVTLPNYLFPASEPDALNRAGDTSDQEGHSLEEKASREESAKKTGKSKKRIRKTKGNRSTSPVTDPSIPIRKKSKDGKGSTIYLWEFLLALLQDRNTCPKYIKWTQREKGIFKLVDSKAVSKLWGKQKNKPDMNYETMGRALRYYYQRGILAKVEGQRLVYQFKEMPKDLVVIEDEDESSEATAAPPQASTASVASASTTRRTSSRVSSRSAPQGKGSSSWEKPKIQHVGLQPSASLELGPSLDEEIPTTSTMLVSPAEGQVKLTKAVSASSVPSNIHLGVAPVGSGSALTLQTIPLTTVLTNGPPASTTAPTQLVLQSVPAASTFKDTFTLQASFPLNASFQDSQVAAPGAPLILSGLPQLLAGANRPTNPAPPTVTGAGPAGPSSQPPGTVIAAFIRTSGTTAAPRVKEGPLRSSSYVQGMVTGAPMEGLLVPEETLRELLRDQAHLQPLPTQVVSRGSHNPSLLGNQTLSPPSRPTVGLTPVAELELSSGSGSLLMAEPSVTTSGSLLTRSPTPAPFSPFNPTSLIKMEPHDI
# Sequence of HSF1 (Q00613 whole entry): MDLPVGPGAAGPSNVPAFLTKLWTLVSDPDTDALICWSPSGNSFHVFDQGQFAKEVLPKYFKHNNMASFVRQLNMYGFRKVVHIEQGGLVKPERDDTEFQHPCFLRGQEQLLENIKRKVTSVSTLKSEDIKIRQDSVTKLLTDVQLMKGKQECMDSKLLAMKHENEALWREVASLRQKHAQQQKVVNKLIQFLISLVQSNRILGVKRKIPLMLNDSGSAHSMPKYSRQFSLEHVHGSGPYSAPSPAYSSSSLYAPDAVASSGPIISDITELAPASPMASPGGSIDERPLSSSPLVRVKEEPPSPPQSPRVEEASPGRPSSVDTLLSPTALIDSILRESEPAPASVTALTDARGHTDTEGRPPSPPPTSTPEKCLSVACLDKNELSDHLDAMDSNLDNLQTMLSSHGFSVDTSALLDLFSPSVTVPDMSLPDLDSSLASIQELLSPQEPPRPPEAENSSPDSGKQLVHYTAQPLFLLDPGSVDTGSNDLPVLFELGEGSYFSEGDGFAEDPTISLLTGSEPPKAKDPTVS
# Sequence of SPIB (Q01892 whole entry): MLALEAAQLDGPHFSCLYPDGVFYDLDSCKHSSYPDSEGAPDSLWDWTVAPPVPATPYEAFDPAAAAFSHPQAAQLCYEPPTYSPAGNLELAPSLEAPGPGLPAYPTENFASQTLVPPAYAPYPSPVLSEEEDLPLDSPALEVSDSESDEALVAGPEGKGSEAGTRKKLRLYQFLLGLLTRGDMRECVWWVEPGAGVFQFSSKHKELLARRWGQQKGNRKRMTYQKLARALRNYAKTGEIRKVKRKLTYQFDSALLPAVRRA
# Sequence of ELF1 (P32519 whole entry): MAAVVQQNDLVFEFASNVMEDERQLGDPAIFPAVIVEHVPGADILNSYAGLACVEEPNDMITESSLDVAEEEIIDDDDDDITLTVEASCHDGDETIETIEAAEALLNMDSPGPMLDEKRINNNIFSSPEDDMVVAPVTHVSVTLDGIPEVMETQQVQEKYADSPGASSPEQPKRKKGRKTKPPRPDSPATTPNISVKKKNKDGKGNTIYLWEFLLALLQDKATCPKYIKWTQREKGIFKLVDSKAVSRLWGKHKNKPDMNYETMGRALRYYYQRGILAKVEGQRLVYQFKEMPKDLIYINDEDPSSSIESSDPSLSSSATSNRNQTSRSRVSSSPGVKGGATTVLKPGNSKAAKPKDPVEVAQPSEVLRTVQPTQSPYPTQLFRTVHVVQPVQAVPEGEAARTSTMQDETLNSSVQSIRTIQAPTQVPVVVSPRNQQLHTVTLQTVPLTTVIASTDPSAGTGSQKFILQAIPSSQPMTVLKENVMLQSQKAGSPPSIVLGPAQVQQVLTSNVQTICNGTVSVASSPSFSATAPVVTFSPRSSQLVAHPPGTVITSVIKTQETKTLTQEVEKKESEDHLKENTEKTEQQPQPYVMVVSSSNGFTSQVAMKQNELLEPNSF
# Sequence of ETV5 (P41161 whole entry): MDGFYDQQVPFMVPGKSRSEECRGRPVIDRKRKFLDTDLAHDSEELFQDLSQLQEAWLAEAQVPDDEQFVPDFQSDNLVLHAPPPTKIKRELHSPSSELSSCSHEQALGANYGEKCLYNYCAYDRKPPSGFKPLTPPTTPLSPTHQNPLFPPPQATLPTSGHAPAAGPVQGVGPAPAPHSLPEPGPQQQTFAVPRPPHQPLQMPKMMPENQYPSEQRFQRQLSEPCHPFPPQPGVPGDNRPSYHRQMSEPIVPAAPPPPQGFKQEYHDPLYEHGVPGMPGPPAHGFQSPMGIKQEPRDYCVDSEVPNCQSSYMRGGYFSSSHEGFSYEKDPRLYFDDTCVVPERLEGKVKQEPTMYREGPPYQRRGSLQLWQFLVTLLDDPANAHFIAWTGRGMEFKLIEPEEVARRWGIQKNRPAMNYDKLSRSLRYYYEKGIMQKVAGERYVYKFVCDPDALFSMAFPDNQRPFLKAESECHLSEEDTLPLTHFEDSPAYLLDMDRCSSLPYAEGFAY
# Sequence of CRX (O43186 whole entry): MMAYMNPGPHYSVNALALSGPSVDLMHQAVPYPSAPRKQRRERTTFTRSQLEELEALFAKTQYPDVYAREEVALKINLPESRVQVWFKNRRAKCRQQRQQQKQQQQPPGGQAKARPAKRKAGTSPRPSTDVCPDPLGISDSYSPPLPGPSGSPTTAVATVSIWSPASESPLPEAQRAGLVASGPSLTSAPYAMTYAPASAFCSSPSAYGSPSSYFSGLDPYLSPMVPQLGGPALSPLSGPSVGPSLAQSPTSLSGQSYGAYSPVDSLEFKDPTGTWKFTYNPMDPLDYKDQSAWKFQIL
sequence,measurement,setting,value
TTTGTA,binding signal,FLI1,"1.64 fold enrichment (6-mer frequency, TF over GST control)"
same,binding signal,ELK1,"1.47 fold enrichment (6-mer frequency, TF over GST control)"
same,binding signal,GABPA,"1.48 fold enrichment (6-mer frequency, TF over GST control)"
same,binding signal,ERG,"1.53 fold enrichment (6-mer frequency, TF over GST control)"
same,binding signal,ELF1,"1.56 fold enrichment (6-mer frequency, TF over GST control)"
same,binding signal,EHF,"1.55 fold enrichment (6-mer frequency, TF over GST control)"
same,binding signal,SPI1,"1.54 fold enrichment (6-mer frequency, TF over GST control)"
same,binding signal,SPIB,"1.65 fold enrichment (6-mer frequency, TF over GST control)"
same,binding signal,ELK3,"1.51 fold enrichment (6-mer frequency, TF over GST control)"
same,binding signal,FEV,"1.52 fold enrichment (6-mer frequency, TF over GST control)"
same,binding signal,ETV5,"1.64 fold enrichment (6-mer frequency, TF over GST control)"
same,binding signal,HSF1,"1.65 fold enrichment (6-mer frequency, TF over GST control)"
same,binding signal,SPIC,"1.57 fold enrichment (6-mer frequency, TF over GST control)"
same,binding signal,ELF4,"1.58 fold enrichment (6-mer frequency, TF over GST control)"
same,binding signal,ELK4,"1.75 fold enrichment (6-mer frequency, TF over GST control)"
same,binding signal,ETV2,"1.53 fold enrichment (6-mer frequency, TF over GST control)"
same,binding signal,ELF3,"1.61 fold enrichment (6-mer frequency, TF over GST control)"
same,binding signal,CRX,"1.89 fold enrichment (6-mer frequency, TF over GST control)"
same,binding signal,ETV1,"1.51 fold enrichment (6-mer frequency, TF over GST control)"
